High-throughput results: PubChem BioAssay, National Center for Advancing Translational Sciences (NCATS)
uPA surface inh: qHTS for Inhibitors of Cell Surface uPA Generation. cell surface uPA generation assay, qHTS. Potency, µM (series often up to 38.3 µM), hits mostly inhibitors. 0.31% of 330,000 active; active = well fitted inhibition curve with a large enough effect; inconclusive = small, poorly fitted or top-dose-only effect; inactive = no such curve, though single readings can be large or run the other way; tested in mouse RAW 264.7 cells; also: nearly all actives have a fitted effect of over 55% in size
TDP1 block: qHTS Assay for Inhibitors of Tyrosyl-DNA Phosphodiesterase (TDP1); AID 485290, 2010; Potency, µM (series often up to 130 µM), usual class: inhibitors; 0.28% of 350,000 active; recombinant TDP1, AlphaScreen DNA substrate cleavage; Tyrosyl-DNA phosphodiesterase 1 (Homo sapiens), Q9NUW8; also: nearly all actives have a fitted effect of over 40% in size
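Here, a 5' biotin and 3' phosphotyrosine-FITC DNA oligonucleotide reports Tdp1 activity: intact substrate bridges AlphaScreen beads, while cleavage leaves a 3' phosphate and drops signal. All incubations at room temperature.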
miR-21 reporter: qHTS Assay for Modulators of miRNAs and/orActivators of miR-21 | HeLa miR-21 FLuc reporter, luciferase, 48 h | 340,000 tested, under 10 active | Potency, µM (titrated, usually from 38.3 µM), hits mostly activators;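 also: miR-21 action dims this reporter so a rising signal means less miR-21 action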
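Luminescence from a firefly luciferase reporter carrying a miR-21 binding site downstream, stably expressed under a CMV promoter in HeLa cells that make miR-21 endogenously, reports miRNA modulation after 48 h compound exposure up to approximately 40uM final.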
TDP1 cell CPT: qHTS for Inhibitors of human tyrosyl-DNA phosphodiesterase 1 (TDP1): qHTS in cells in presence of CPT. chicken DT40 Tdp1-/-;hTDP1 cells + 20 nM CPT, ATP luminescence, 48 h. Potency, µM (top dose mostly 46.2 µM), actives largely listed as inhibitors. 12% of 420,000 active; also: nearly all actives have a fitted effect of over 55% in size
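Chicken DT40 Tdp1-/- cells stably complemented with human TDP1 were seeded at 400 cells/well in medium containing 20 nM camptothecin, exposed to pin-transferred compounds, and grown at 37 °C for at least 48 hr. Viability was read as ATP luminescence.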
TDP1 cell noCPT: qHTS for Inhibitors of human tyrosyl-DNA phosphodiesterase 1 (TDP1): qHTS in cells in absence of CPT; DT40 Tdp1-/- hTDP1 cells, no CPT, ATP luminescence, 48 h; AID 686978, 2013; 15% of 420,000 active; Potency, µM (highest dose often 46.2 µM), actives largely listed as inhibitors; also: nearly all actives have a fitted effect of over 55% in size
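Seeded 400 DT40-hTDP1 cells/well (vehicle DMSO, no 20 nM CPT); pinned compounds; ≥48 hr at 37 °C; CellTiter-Glo luminescence as viability measure.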
Numbers stand for hits; . = inactive; ? = inconclusive; / = no result shown; [ ] = dose if it differs, or a comment. Shown are actives, neighbours in structure and some others; about 16% of the full set was active somewhere. Unless noted, calls follow the shape of the dose curve; as a rule, active = well fitted curve in the direction sought with a large enough effect; inconclusive = small, poorly fitted or top-dose-only effect, or another doubt; inactive = no such curve, though single readings can be large; an effect the other way counts as inactive or inconclusive.

SMILES	uPA surface inh	TDP1 block	miR-21 reporter	TDP1 cell CPT	TDP1 cell noCPT
O=C(Nc1ccc(Cl)cc1)c1cc(S(=O)(=O)NC2CCCCCC2)ccc1F	/	.	?	?	?
CCN(C[C@H]1N[C@@](Cc2ccccc2)(C(=O)OC)[C@H]2C(=O)N(Cc3ccccc3)C(=O)[C@@H]12)C(C)=O	.	.	/	.	.
Cc1cc(C)c2nc(SCC(=O)NCCC3=CCCCC3)cc(C)c2c1	.	.	.	?	21µM
Cc1cc(C(=O)NNC(=O)C2CCCC2)c(C)o1	.	.	.	.	.
O=C(Nc1nnc(S(=O)(=O)Cc2ccc(F)cc2)s1)c1ccccc1F	.	.	.	.	.
COc1ccc(C2Nc3ccccc3NC3=C2C(=O)CC(C)(C)C3)c(OC)c1OC (stereo not given)	.	/	.	.	.
CCc1nc(SCC(=O)c2ccc3c(c2)OCCO3)c2ccccc2n1	.	.	.	?	?
Cc1ccc(C(=O)c2cn(Cc3ccccc3)c3cc4c(cc3c2=O)OCCO4)cc1	/	.	.	20.6µM	?
CC(=O)Nc1ccc2nc(NC(=O)C(Cl)(Cl)Cl)sc2c1	/	/	.	.	.
COc1ccc(C(=O)N2CCN(C(=O)c3cc(OC)c(OC)c(OC)c3)CC2)cc1	.	.	.	.	.
c1ccc(-n2cc(CN3CCC(N4CCOCC4)CC3)c(-c3ccc4c(c3)OCO4)n2)cc1	.	.	.	.	?
CCOc1ccccc1C(=O)Nc1cccc(-c2ccc(N3CCOCC3)nn2)c1	.	/	/	?	16µM
CC[C@@H](C)[C@H]1O[C@]2(CC[C@@H]1C)C[C@@H]1C[C@H](C/C=C(/C)[C@H](O[C@@H]3C[C@H](OC)[C@H](O[C@@H]4C[C@H](OC)[C@@H](O)[C@H](C)O4)[C@H](C)O3)[C@@H](C)/C=C\C=C3CO[C@@H]4[C@H](O)C(C)=C[C@@H](C(=O)O1)[C@]34O)O2 (tested in a mixture with another compound)	/	.	/	12µM	?
C[C@@]12C(=O)N(c3cccc(F)c3)C(=O)N1[C@H](c1ccc(F)cc1)[C@@H]1C(=O)N(C3CCCCC3)C(=O)[C@@H]12	.	/	.	20.6µM	?
CC(C)(C)C1CCC(CN2CCC(CN3C(=O)C(=O)NC[C@@H]3Cc3ccccc3)CC2)CC1 (stereo not given in full)	.	/	/	?	?
CCOc1cccc(N(C(=O)Cc2cccs2)C(C(=O)NC2CCCCC2)c2cccn2C)c1 (stereo not given)	.	.	.	16.4µM	16.4µM
Cc1ccc(-c2nnc(-c3cccc(NC(=O)c4cccs4)c3)o2)cc1	.	?	.	?	23.1µM
O=C(C[n+]1cc(-c2ccc(F)cc2)n2c1CCC2)Nc1nc(-c2ccccc2)cs1	.	.	.	?	?
O=c1oc(-c2ccccc2Br)nc2ccccc12	.	.	.	?	?
COC(=O)Cn1cnc2c(nnn2-c2ccc(F)cc2)c1=O	.	/	.	.	.
CN(c1ccccc1)S(=O)(=O)c1cccc(NC(=O)c2cc(=O)c3ccccc3o2)c1	.	.	?	16µM	12µM
NC1=NC(c2ccc(Cl)cc2)C(C(=O)c2ccccc2)N1 (stereo not given)	?	/	?	?	12µM
COc1cc(NC(=O)Cn2c(-c3ccccc3)cc(C(C)=O)c2C)cc(OC)c1	/	.	.	20.6µM	16.4µM
COc1nc(=O)n(C2C=CC(=O)O2)cc1F (stereo not given)	/	/	/	2.31µM	2.31µM
CC1C(c2ccccc2)=Nn2c(=O)n(-c3ccccc3)c(=O)n21 (stereo not given)	/	/	/	?	23µM
SMILES	uPA surface inh	TDP1 block	miR-21 reporter	TDP1 cell CPT	TDP1 cell noCPT
COc1ccc(/C(O)=C2/C(=O)C(=O)N(c3ccccn3)C2c2ccc(F)cc2)cc1 (stereo not given)	.	/	.	.	.
CCCN1CCN(c2ncnc3sc(C(=O)Nc4cccc(Cl)c4C)c(C)c23)CC1	/	.	.	?	20.6µM
Cc1cccc(CN2CCN(C3CN(Cc4ccc([N+](=O)[O-])cc4)S(=O)(=O)C3)CC2)c1 (stereo not given)	/	/	/	16µM	23µM
COc1ccc(C(C(=O)Nc2ccc3c(c2)OCO3)N(C)C(=O)Cc2c[nH]c3ccccc23)cc1 (stereo not given)	.	.	.	18µM	?
O=C(CN1C(=O)CCSc2ccc(S(=O)(=O)N3CCCC3)cc21)Nc1ccccc1	.	.	.	.	.
CN1CCC(=NNC(=O)C(=O)Nc2ccccc2F)CC1	.	.	.	.	.
CN(CC(=O)N1CCc2ccccc2C1)S(=O)(=O)c1ccc2c(c1)c(=O)n(C)c(=O)n2C	.	.	.	.	?
